From PubChem BioAssay (EPA / NIEHS) come the findings set out here.

Results filed as inconclusive are left out. Activity calls are given as the source filed them. The calls were made as follows, unless noted: active = hit-call score of the fitted dose curve at least 0.9, where 1 is the maximum; inconclusive = response in the unintended direction; inactive = score below 0.9.

Experiment [1] concerns the target Bile acid receptor (Homo sapiens) (UniProt Q96RI1). The experiment in a line: OT_FXR_FXRSRC1_0480: Odyssey Thera (OT) 8-hour HEK293T Protein-Complementation Assay for Farnesoid X receptor/SRC-1 Co-activator (AID 2283383). In short, it runs like this:
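PCA, HEK293T, 8 h compound exposure; FXR–SRC-1 binding reconstitutes split reporter; fluorescence intensity; positive-direction fit vs DMSO.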

Experiment [2] shares this target. The experiment in a line: OT_FXR_FXRSRC1_1440: Odyssey Thera (OT) 24-hour HEK293T Protein-Complementation Assay for Farnesoid X receptor/SRC-1 Co-activator (AID 2283384). In short, it runs like this: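 Measures ligand-driven FXR–SRC-1 co-activator recruitment in HEK293T via fragment complementation, fluorescence intensity at 24 h. DMSO served as negative control and baseline for gain-of-signal fitting.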

Experiment [3] addresses Retinoic acid receptor RXR-alpha (Homo sapiens) (UniProt P19793). The experiment in a line: OT_NURR1_NURR1RXRa_0480: Odyssey Thera (OT) 8-hour HEK293T Protein Complementation Assay for Nurr1/retinoid X receptor (RXR) (AID 2283385). In short, it runs like this:
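Interaction of bait and prey reconstitutes a functional reporter, whose fluorescence was measured in HEK293T cells dosed with compound for 8 hours. Signal gain relative to DMSO defined the single endpoint.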

Experiment [4] shares this target. The experiment in a line: OT_NURR1_NURR1RXRa_1440: Odyssey Thera (OT) 24-hour HEK293T Protein Complementation Assay for Nurr1/retinoid X receptor (RXR) (AID 2283386). In short, it runs like this:
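Steps: fragment-tagged Nurr1 and RXRα expressed in HEK293T; compounds added; after 24 h, complemented reporter quantified by fluorescence intensity; signal increase over DMSO fitted as the single endpoint.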

The target of experiment [5] is Peroxisome proliferator-activated receptor gamma (Homo sapiens) (UniProt P37231). The experiment in a line: OT_PPARg_PPARgSRC1_0480: Odyssey Thera (OT) 8-hour Protein-Complementation Assay for Peroxisome Proliferator-activated Receptor Gamma / SRC-1 Co-activator (AID 2283387). In short, it runs like this:
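Read-out: 488 nm N/C fluorescence ratio from complemented Venus YFP fragments, ≥350 cells per image, gain-of-signal fitted against DMSO baseline. Fusions of PPARg/SRC-1 with IFP1/IFP2 expressed transiently in HEK293T; compounds applied 8 h.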

The target is the same in experiment [6]. The experiment in a line: OT_PPARg_PPARgSRC1_1440: Odyssey Thera (OT) 24-hour Protein-Complementation Assay for Peroxisome Proliferator-activated Receptor Gamma/ SRC-1 Co-activator (AID 2283388). In short, it runs like this:
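HEK293T transiently transfected with PPARg/SRC-1 split-Venus YFP fusions 48 h before dosing, then treated 24 h at 37C. Fixed cells imaged; nuclear/cytoplasmic 488 nm fluorescence ratio, gain of signal versus DMSO.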

The nature of experiment [7]: CEETOX_H295R_11DCORT: CeeTox H295R High-throughput Steroidogenesis Assay for 11-Deoxycortisol (11DCORT) (AID 2283432; active = hit-call score of the fitted dose curve at least 0.9, where 1 is the maximum; inactive = score below 0.9). The note with it: actives raise or lower the signal. In short, it runs like this:
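H295R cells; 10 uM forskolin prestim 48 h; compound in 0.1% DMSO 48 h; media extracted with MTBE; 11-deoxycortisol by LC-MS/MS, 7-point standard curve; gain/loss vs DMSO baseline; viability by MTT in same wells.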

Experiment [8] in a line: CEETOX_H295R_OHPREG: CeeTox H295R High-throughput Steroidogenesis Assay for OH-Pregnenolone (OHPREG) (AID 2283434; active = hit-call score of the fitted dose curve at least 0.9, where 1 is the maximum; inactive = score below 0.9). The note with it: actives raise or lower the signal. In short, it runs like this: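 H295R, 10 uM forskolin pre-stim 48 h; test chemical 48 h, 0.1% DMSO final. MTBE extraction, reverse-phase C18 HPLC-ESI+ MS/MS of medium. Gain/loss vs DMSO; viability by MTT in same wells.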

Experiment [9] can be described thus: CEETOX_H295R_OHPROG: CeeTox H295R High-throughput Steroidogenesis Assay for OH-Progesterone (OHPROG) (AID 2283435; active = hit-call score of the fitted dose curve at least 0.9, where 1 is the maximum; inactive = score below 0.9). The note with it: actives raise or lower the signal. In short, it runs like this: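 Steps: seed H295R cells and adhere overnight; stimulate with 10 uM forskolin for 48 h; replace with chemical-containing medium (0.1% DMSO) for 48 h; extract medium with MTBE; quantify 17alpha-hydroxyprogesterone by reverse-phase C18 HPLC-MS/MS against a 7-point curve.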

Experiment [10] can be described thus: CEETOX_H295R_CORTIC: CeeTox H295R High-throughput Steroidogenesis Assay for Corticosterone (CORTIC) (AID 2283437; active = hit-call score of the fitted dose curve at least 0.9, where 1 is the maximum; inactive = score below 0.9;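 also: corticosterone secreted into medium quantified by mass spectrometry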). The note with it: actives raise or lower the signal. In short, it runs like this:
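48 h forskolin (10 uM) prestim, then 48 h chemical exposure, final DMSO 0.1%. Readout: corticosterone in medium by LC-MS/MS after MTBE extraction. Gain/loss fit vs DMSO; MTT viability in same wells.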

Experiment [11] is described as follows: CEETOX_H295R_CORTISOL: CeeTox H295R High-throughput Steroidogenesis Assay for Cortisol (AID 2283438; active = hit-call score of the fitted dose curve at least 0.9, where 1 is the maximum; inactive = score below 0.9). The note with it: actives raise or lower the signal. In short, it runs like this: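 Cortisol synthesis by H295R cells is measured 48 h after chemical dosing, following a 48 h stimulation with 10 uM forskolin. Hormone is extracted and quantified by HPLC-MS/MS, and activity is fitted bidirectionally against the DMSO control.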

The nature of experiment [12]: CEETOX_H295R_DOC: CeeTox H295R High-throughput Steroidogenesis Assay for DOC (AID 2283439; active = hit-call score of the fitted dose curve at least 0.9, where 1 is the maximum; inactive = score below 0.9). The note with it: actives raise or lower the signal. In short, it runs like this:
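Steps: seed H295R, adhere overnight; 10 uM forskolin 48 h; replace with chemical medium (0.1% DMSO) 48 h; collect medium, MTBE extraction, HPLC-MS/MS for DOC. Viability then checked by MTT; cytotoxic chemicals diluted until viability ≥70%.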

Experiment [13] is described as follows: CEETOX_H295R_ESTRADIOL: CeeTox H295R High-throughput Steroidogenesis Assay for Estradiol (AID 2283440; active = hit-call score of the fitted dose curve at least 0.9, where 1 is the maximum; inactive = score below 0.9;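 also: estradiol secreted into medium quantified by LC-MS/MS after dansyl derivatisation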). The note with it: actives raise or lower the signal. In short, it runs like this:
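H295R cells pre-stimulated 48 h with 10 uM forskolin, then exposed 48 h to chemical in 0.1% DMSO. Medium estradiol quantified by MTBE extraction, dansyl derivatisation and HPLC-MS/MS; bidirectional fit versus DMSO; MTT viability required >/=70%.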

Experiment [14] in a line: CEETOX_H295R_ESTRONE: CeeTox H295R High-throughput Steroidogenesis Assay for Estrone (AID 2283441; active = hit-call score of the fitted dose curve at least 0.9, where 1 is the maximum; inactive = score below 0.9;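 also: human adrenal H295R cells prestimulated with forskolin for two days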). The note with it: actives raise or lower the signal. In short, it runs like this:
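Estrone secreted into medium quantified by LC-MS/MS after dansyl chloride derivatization, following 48 h chemical exposure (0.1% DMSO final) of forskolin-prestimulated (10 uM, 48 h) H295R cells; gain or loss fitted against DMSO; MTT viability in same wells.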

The nature of experiment [15]: CEETOX_H295R_PROG: CeeTox H295R High-throughput Steroidogenesis Assay for Progesterone (PROG) (AID 2283442; active = hit-call score of the fitted dose curve at least 0.9, where 1 is the maximum; inactive = score below 0.9). The note with it: actives raise or lower the signal. In short, it runs like this: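 H295R adrenal cells prestimulated 48 h with 10 uM forskolin, then exposed 48 h to test chemical in 0.1% DMSO. Progesterone in medium quantified by HPLC-MS/MS after MTBE extraction; viability checked by MTT in same wells.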

Read-out in experiment [16]: Tumor necrosis factor receptor superfamily member 6 (Homo sapiens) (UniProt P25445)
The experiment in a line: LTEA_HepaRG_FAS: Life Technologies and Expression Analysis (LTEA) Assay for Fas cell surface death receptor (FAS) using HepaRG (AID 2283447; active = hit-call score of the fitted dose curve at least 0.9, where 1 is the maximum; inactive = score below 0.9). The note with it: mRNA level, 48 h; actives raise or lower the signal. In short, it runs like this: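 Differentiated HepaRG cells in serum-free induction medium were exposed 48 h to 8 half-log concentrations up to 100 uM in 0.5% DMSO, in duplicate. FAS mRNA was measured by qRT-PCR normalised to ACTB, GAPDH and POLR2A; bidirectional fit versus DMSO.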

Read-out in experiment [17]: Fatty acid synthase (Homo sapiens) (UniProt P49327)
The experiment in a line: LTEA_HepaRG_FASN: Life Technologies and Expression Analysis (LTEA) Assay for Fatty Acid Synthase (FASN) using HepaRG (AID 2283448; active = hit-call score of the fitted dose curve at least 0.9, where 1 is the maximum; inactive = score below 0.9;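 as to AC50: differentiated human HepaRG liver cells in serum-free induction medium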). The note with it: mRNA level, 48 h; actives raise or lower the signal. In short, it runs like this:
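Cells were plated, cultured 48 h, switched to serum-free induction medium, then dosed in duplicate (max 100 uM, half-log dilutions, 0.5% DMSO) for 48 h. RNA was then isolated and FASN quantified by qRT-PCR.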

Read-out in experiment [18]: Cyclin D2 (CCND2), CCND2 (gene 894)
The experiment in a line: LTEA_HepaRG_CCND2: Life Technologies and Expression Analysis (LTEA) Assay for Cyclin D2 (CCND2) using HepaRG (AID 2283449; active = hit-call score of the fitted dose curve at least 0.9, where 1 is the maximum; inactive = score below 0.9;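 also: CCND2 transcript measured by TaqMan qRT-PCR and normalised to three housekeeping genes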). The note with it: mRNA level, 48 h; actives raise or lower the signal. In short, it runs like this:
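HepaRG, 48 h dosing, 8-pt half-log curve from 100 uM, 0.5% DMSO; duplicate wells. Readout: CCND2 transcript by microfluidic qRT-PCR, housekeeping-normalised; bidirectional fit vs DMSO baseline.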

Read-out in experiment [19]: Cyclin Dependent Kinase Inhibitor 1A (CDKN1A), CDKN1A (gene 1026)
The experiment in a line: LTEA_HepaRG_CDKN1A: Life Technologies and Expression Analysis (LTEA) Assay for Cyclin Dependent Kinase Inhibitor 1A (CDKN1A) using HepaRG (AID 2283450; active = hit-call score of the fitted dose curve at least 0.9, where 1 is the maximum; inactive = score below 0.9). The note with it: mRNA level, 48 h; actives raise or lower the signal. In short, it runs like this: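 Differentiated HepaRG cells in serum-free induction medium, exposed 48 h in duplicate to eight half-log concentrations up to 100 uM in 0.5% DMSO. mRNA measured by TaqMan qRT-PCR, normalized to ACTB, GAPDH, POLR2A; bidirectional fit versus DMSO.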

Experiment [20] can be described thus: CEETOX_H295R_ANDR: CeeTox H295R High-throughput Steroidogenesis Assay for Androstenedione (ANDR) (AID 2283436; active = hit-call score of the fitted dose curve at least 0.9, where 1 is the maximum; inactive = score below 0.9;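 also: human H295R adrenal cells exposed for 48 h with androstenedione measured in medium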). The note with it: actives raise or lower the signal. In short, it runs like this:
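48 h chemical exposure, H295R cells, DMEM/F12 + ITS+ and Nu-Serum. Medium androstenedione: MTBE extraction, C18 reverse-phase HPLC, ESI+ MS/MS. Fit bidirectional vs DMSO; MTT viability in same wells.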

Fatty acid synthase (Homo sapiens), sequence (P49327 whole entry, looked up): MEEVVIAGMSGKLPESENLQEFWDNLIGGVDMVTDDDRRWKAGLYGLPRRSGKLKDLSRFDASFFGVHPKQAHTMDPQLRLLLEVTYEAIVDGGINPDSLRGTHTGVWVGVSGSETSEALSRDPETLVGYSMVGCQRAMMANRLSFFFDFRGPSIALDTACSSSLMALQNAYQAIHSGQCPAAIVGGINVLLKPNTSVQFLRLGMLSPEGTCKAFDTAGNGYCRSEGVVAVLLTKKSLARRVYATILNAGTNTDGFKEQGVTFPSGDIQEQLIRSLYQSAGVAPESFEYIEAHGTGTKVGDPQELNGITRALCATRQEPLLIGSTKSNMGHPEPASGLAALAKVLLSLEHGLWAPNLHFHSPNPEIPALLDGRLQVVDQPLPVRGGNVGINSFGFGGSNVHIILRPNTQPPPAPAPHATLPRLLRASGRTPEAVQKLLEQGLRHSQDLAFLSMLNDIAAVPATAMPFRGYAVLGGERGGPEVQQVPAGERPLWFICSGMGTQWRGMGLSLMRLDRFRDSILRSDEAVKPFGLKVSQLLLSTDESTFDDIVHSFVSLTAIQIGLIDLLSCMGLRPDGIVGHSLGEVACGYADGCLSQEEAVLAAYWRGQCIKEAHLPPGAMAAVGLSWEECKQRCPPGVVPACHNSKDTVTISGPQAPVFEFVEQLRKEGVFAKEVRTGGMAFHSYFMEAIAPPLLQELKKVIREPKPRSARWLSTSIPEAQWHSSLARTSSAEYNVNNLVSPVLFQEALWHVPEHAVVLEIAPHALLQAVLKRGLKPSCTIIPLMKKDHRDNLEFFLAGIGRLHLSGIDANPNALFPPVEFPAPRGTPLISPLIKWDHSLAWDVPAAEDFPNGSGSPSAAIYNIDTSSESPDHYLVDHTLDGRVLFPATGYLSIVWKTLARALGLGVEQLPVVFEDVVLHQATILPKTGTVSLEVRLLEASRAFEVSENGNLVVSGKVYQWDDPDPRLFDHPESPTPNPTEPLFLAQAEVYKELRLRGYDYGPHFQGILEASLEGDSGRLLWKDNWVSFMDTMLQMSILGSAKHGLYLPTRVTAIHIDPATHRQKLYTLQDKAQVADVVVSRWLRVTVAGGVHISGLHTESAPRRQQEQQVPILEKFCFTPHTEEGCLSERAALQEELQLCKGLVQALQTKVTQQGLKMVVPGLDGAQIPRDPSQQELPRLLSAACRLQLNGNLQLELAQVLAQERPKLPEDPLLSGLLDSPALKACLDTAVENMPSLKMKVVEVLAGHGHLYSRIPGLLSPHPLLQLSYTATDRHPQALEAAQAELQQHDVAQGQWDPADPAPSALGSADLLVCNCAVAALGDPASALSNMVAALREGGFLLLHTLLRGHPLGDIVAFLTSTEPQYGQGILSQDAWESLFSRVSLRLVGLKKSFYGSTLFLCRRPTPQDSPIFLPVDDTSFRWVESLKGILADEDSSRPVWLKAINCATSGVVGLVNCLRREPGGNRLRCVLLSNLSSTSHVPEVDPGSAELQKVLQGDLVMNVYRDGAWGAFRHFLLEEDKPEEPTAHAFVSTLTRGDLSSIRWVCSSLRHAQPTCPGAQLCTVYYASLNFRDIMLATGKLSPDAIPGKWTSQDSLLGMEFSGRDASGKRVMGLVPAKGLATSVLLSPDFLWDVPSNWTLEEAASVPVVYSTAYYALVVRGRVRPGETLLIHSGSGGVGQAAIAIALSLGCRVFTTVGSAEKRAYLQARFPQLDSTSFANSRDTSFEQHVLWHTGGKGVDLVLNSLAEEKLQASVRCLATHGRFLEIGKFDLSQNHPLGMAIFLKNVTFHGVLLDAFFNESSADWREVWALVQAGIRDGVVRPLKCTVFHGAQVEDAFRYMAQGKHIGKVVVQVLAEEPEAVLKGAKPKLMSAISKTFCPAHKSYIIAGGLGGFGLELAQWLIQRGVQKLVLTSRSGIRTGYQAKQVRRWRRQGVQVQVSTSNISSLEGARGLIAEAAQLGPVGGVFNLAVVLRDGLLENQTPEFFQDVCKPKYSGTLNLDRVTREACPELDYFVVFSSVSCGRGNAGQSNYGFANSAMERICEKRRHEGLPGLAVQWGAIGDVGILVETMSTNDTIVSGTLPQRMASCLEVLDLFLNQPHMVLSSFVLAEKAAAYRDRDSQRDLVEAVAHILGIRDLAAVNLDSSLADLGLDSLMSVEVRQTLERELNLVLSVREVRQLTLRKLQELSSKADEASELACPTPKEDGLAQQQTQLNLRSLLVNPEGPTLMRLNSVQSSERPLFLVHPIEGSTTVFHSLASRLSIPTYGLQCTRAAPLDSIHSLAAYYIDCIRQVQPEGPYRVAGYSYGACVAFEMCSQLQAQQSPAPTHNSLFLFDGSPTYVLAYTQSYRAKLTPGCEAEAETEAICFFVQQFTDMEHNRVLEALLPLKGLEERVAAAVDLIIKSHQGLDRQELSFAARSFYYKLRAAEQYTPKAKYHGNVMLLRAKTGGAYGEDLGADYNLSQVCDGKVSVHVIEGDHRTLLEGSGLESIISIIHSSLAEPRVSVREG
Bile acid receptor (Homo sapiens), sequence (Q96RI1 whole entry, looked up): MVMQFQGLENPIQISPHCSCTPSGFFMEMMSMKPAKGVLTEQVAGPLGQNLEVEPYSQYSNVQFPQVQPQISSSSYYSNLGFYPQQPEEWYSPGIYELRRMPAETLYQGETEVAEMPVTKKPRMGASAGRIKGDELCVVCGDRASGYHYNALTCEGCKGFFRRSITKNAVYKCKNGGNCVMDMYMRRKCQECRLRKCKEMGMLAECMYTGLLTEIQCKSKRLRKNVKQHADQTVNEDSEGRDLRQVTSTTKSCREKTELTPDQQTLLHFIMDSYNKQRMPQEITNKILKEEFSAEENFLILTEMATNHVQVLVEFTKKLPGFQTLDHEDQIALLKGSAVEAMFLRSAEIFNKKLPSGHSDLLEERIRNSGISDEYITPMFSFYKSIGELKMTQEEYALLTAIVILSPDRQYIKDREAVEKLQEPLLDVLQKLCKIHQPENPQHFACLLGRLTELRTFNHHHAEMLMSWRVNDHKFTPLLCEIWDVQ
Peroxisome proliferator-activated receptor gamma (Homo sapiens), sequence (P37231 whole entry, looked up, the tested form may be a part): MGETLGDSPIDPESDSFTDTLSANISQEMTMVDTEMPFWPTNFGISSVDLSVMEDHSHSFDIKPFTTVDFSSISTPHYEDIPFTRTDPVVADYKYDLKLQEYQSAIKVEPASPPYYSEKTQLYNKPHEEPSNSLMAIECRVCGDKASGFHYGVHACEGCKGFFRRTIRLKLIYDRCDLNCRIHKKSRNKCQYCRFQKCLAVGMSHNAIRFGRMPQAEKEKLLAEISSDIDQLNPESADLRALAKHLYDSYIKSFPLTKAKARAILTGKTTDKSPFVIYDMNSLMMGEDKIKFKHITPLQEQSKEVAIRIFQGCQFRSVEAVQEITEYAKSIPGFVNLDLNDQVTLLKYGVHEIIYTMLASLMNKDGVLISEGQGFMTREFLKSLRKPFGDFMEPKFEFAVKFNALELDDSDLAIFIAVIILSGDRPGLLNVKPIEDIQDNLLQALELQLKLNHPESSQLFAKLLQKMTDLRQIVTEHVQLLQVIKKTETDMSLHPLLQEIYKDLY
Retinoic acid receptor RXR-alpha (Homo sapiens), sequence (P19793 whole entry, looked up): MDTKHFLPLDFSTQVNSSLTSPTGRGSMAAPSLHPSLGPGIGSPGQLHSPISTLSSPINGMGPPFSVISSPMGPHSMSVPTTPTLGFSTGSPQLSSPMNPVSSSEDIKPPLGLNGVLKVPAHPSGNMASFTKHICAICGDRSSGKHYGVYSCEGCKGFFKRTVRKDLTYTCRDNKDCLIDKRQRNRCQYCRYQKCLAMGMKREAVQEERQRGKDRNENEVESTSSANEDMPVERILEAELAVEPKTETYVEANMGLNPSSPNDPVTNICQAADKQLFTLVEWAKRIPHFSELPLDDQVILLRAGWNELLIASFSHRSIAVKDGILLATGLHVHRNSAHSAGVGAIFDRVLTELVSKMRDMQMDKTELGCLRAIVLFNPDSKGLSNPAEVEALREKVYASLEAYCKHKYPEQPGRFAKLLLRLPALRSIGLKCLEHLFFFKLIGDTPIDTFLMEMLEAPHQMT

As usually defined, the AC50 is the midpoint of the concentration-response curve, whichever way the signal moves. As to `CCNc1nc(Cl)nc(NCC)n1`, the compound was classed as inactive in experiment [1], in [2], in [3], in experiment [4], in [5] and in [6]. Moreover, the compound was called inactive in experiment [7], in [8], in [9], in [10], in [11] and in experiment [12]. The outcome in experiment [13], in experiment [15], in [16], in experiment [17], in experiment [18] and in experiment [19] was inactive. In addition, the AC50 in [14] is 8.07 µM (active).

On to `N#Cc1nn(-c2c(Cl)cc(C(F)(F)F)cc2Cl)c(N)c1S(=O)C(F)(F)F` (stereo not given), for which the AC50 in experiment [1] is 35 µM (active); in experiment [2], 33 µM (active); in experiment [16], 61.2 µM (active); in experiment [17], 58.1 µM (active); in experiment [19] it was 32.5 µM (active). Also, the result in experiment [3], in experiment [4], in experiment [5], in experiment [6] and in experiment [18] was inactive.

Consider `CCON=C(CC)C1=C(O)CC(c2c(C)cc(C)cc2C)CC1=O` (stereo not given), for which the compound was called inactive in [1], in experiment [2], in [3], in experiment [4], in experiment [5] and in experiment [6]. For the same compound, the compound was classed as inactive in experiment [7], in [8], in experiment [9], in experiment [20], in experiment [10] and in experiment [11]. Moreover, the outcome in experiment [12], in experiment [15], in [16], in experiment [18] and in experiment [19] was inactive. Also, the AC50 in [17] is 50 µM (active).

For the compound `COC(=O)N(OC)c1ccccc1COc1ccn(-c2ccc(Cl)cc2)n1`, the half-maximal activity concentration (AC50) in [1] was 1.54 µM (active); in experiment [2] it was 1.45 µM (active); in experiment [16] it was 78.3 µM (active); in experiment [19], 79 µM (active). For the same compound, the outcome in experiment [3], in experiment [4], in experiment [5], in experiment [6] and in experiment [17] was inactive.

As to `CNC(=O)ON=CC(C)(C)SC`, the result in experiment [1], in experiment [2], in [3], in experiment [4], in experiment [5] and in experiment [6] was inactive. The compound was classed as inactive in experiment [16], in [17], in experiment [18] and in [19].

For `CC(C)C1(C)N=C(c2nc3ccccc3cc2C(=O)O)NC1=O` (stereo not given), the compound was classed as inactive in experiment [1], in experiment [2], in experiment [3], in experiment [4], in [5] and in experiment [6]. The outcome in [16], in [17] and in [19] was inactive.
